Values joined by “and” are separate entries in the source; they are usually repeats but may differ in a detail not shown here. Equal entries are not always repeated.
System: HepG2
Experiment: GSK_TCMDC: Percent inhibition of human HepG2 cell line. Test compounds present at 10uM.
Format: functional

SMILES | Inhibition
CC[C@H]1CN2CC[C@H]1C[C@H]2[C@H](O)c1cc(N2CCCC(CO)C2)nc2ccc(OC)cc12 (stereo partly specified) | 11%
COc1cccc(C2(NC[C@@H](O)[C@H](Cc3ccccc3)NC(=O)c3ccccc3)CCCCC2)c1 | 14%
Brc1cnc(NC2=NCCN2)c(Br)c1.Cl | 0%
O=C(/C=C/c1ccc([N+](=O)[O-])cc1)NC1CCC(CN2CCC(c3c[nH]c4ccccc34)CC2)CC1 (stereo unspecified) | 30% and 34%
O=C(NC1CCC(CN2CCC(c3c[nH]c4ccccc34)CC2)CC1)c1cc(-c2ccccc2Cl)oc1C(F)(F)F (stereo unspecified) | 24%
CC[C@H]1CN2CC[C@H]1C[C@H]2[C@H](O)c1cc(/C=C/c2ccc(F)cc2)nc2ccc(OC)cc12.Cl | 55%
Cc1ccc(CC(C)NC[C@H](O)c2cccc(Cl)c2)cc1 (stereo partly specified) | 0%
CC(=O)N(Cc1ccccc1-c1cccc(CNCCc2ccccc2)c1)C1CCN(Cc2ccccc2)CC1.O=C(O)C(F)(F)F | 19%
C=C[C@H]1CN2CC[C@H]1C[C@H]2[C@H](O)c1cc(-c2ccc(Cl)cc2)nc2ccc(OC)cc12.Cl | 38%
CCCc1c(C(=O)NC2CCC(CN3CCC(c4c[nH]c5ccccc45)CC3)CC2)cnn1-c1ccc(Cl)cc1 (stereo unspecified) | 53%
CC(Cc1ccc(NC(=O)CCCc2ccccc2)cc1)NCCc1cccc(Cl)c1.Cl (stereo unspecified) | 12%
